Source: PubChem BioAssay (NCI)
The panel holds about 83,000 compounds, 20% with a hit somewhere; the sample as a whole holds those more often.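 Percent growth is the endpoint: 0 to 100 indicates growth inhibition (40 means 60% inhibition), 0 means no net growth, and negative values indicate cell death.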 Calls of active or inactive are those of the source. How the source made its calls: active means growth percent below 10; inactive means the rest.

Key:
Assay in all cases: NCI-60 one-dose screen, 48 h (100 = growth as untreated, 0 = no growth, -100 = all killed)
Details in all cases: 10 µM unless noted
[1] = system: SK-MEL-2 melanoma
[2] = system: EKVX NSCLC
[3] = system: SN12C renal
[4] = system: UO-31 renal
[5] = system: TK-10 renal
[6] = system: ACHN renal
[7] = system: CAKI-1 renal
[8] = system: A498 renal
[9] = system: CCRF-CEM leukemia
[10] = system: MOLT-4 leukemia

Measured: growth

CC(=O)C1=C(C)NC(NNc2ccccc2)=NC1c1ccc([N+](=O)[O-])cc1 (stereo not given)
inactive: [1] 102% | [2] 80% | [3] 98.8% | [4] 73.3% | [5] 109% | [6] 76% | [7] 43.3% | [8] 91.9% | [9] 89.7% | [10] 82.6%

O=C(/C=C/c1cccc(F)c1)c1cccc(OCCCCOc2cccc(C(=O)/C=C/c3cccc(F)c3)c2)c1
inactive: [1] 101% | [2] 99% | [3] 95.2% | [4] 96% | [5] 100% | [6] 100% | [7] 99.1% | [8] 110% | [9] 102% | [10] 95%

CC(=C(c1ccc(OCCN2CCCC2)cc1)c1ccc(OCCN2CCCC2)cc1)c1ccc(Cl)cc1
active: [1] -2.54% | [4] -74% | [6] -72.5% | [9] -48.6% | [10] -43%
inactive: [2] 37.3% | [3] 47.9% | [5] 78.6% | [7] 26.8% | [8] 86.5%

N#C/C(=C\c1cccc2c1OCO2)C(=O)Nc1sc2c(c1C#N)CCCC2
inactive: [1] 106% | [2] 87.8% | [3] 98.3% | [4] 82.6% | [5] 120% | [6] 109% | [7] 86.1% | [8] 98.6% | [9] 108% | [10] 102%

CCN1CCN(c2ccc(NC(=O)Nc3ccc4c(ccn4-c4ccnc(C(=O)NC)c4)c3)cc2C(F)(F)F)CC1
active: [9] 7.75%
inactive: [1] 94.8% | [2] 86.3% | [3] 90.8% | [4] 71% | [5] 113% | [6] 74.7% | [7] 79.3% | [8] 81.1% | [10] 10.9%

CC1CC(=O)C2=C(C1)Nc1ccc(Br)cc1CC2c1c[nH]c2ccc(Br)cc12 (stereo not given)
inactive: [1] 37.3% | [2] 41.2% | [3] 53.6% | [4] 50.9% | [5] 79.4% | [6] 48.6% | [7] 38.1% | [8] 19.7% | [9] 29.7% | [10] 35.8%

CC(C)[C@H]1c2[nH]c3ccccc3c2C[C@H]2C(=O)N(CCCCCCC(=O)NO)CC(=O)N12
inactive: [1] 86.8% | [2] 93% | [3] 90.2% | [4] 83.2% | [5] 72% | [6] 98.2% | [7] 86.2% | [8] 90% | [9] 27.8% | [10] 34.6%

COc1ccc([C@@H]2C(=O)N(c3cc(OC)c(OC)c(OC)c3)[C@H]2c2ccc(OC)c(O)c2)cc1
inactive: [1] 21.3% | [2] 48.4% | [3] 27.3% | [4] 25.4% | [5] 113% | [6] 28.3% | [7] 21% | [9] 21.5% | [10] 16%
active: [8] -28.5%

COc1cc(-c2nc(-c3ccccc3)[nH]c2-c2ccnc(NCCCNS(=O)(=O)c3ccc(C)cc3)n2)ccc1F
inactive: [1] 104% | [2] 74.5% | [3] 89.3% | [4] 78.6% | [5] 123% | [6] 84.6% | [7] 105% | [8] 84.1% | [9] 56.9% | [10] 45.1%

CC(C)NC(=O)c1cc(-c2ccc(NC(=O)Nc3ccc(F)c(C(F)(F)F)c3)cc2)nc2cccnc12
inactive: [1] 107% | [2] 95.3% | [3] 98.4% | [4] 92.3% | [5] 96.6% | [6] 90.5% | [7] 97.7% | [8] 89.7% | [9] 90.2% | [10] 117%

C(=N\Nc1nc(N/N=C/c2ccc3c(c2)OCO3)nc(N2CCCCC2)n1)/c1ccc2c(c1)OCO2
inactive: [1] 103% | [2] 93.7% | [3] 79.7% | [4] 74.4% | [5] 121% | [6] 94.9% | [7] 98.9% | [8] 51.7% | [9] 20.4% | [10] 56.3%

CC(C)(C)OC(=O)Nc1ccc(-c2cccc(Oc3ccc4nnc(Cl)n4n3)c2)cc1
inactive: [1] 65.8% | [2] 86.7% | [3] 78.7% | [4] 67.6% | [5] 71.1% | [6] 88% | [7] 83.6% | [8] 70.1% | [9] 60.4% | [10] 46.3%

N#Cc1nc(-c2ccc(Cl)cc2)oc1N1CCC(S(=O)(=O)N2CCOCC2)CC1
inactive: [1] 114% | [2] 105% | [3] 94.1% | [4] 73.2% | [5] 113% | [6] 100% | [7] 89.7% | [8] 102% | [9] 108% | [10] 104%

CC(C)(O)c1cncc(-c2ccc3ncc(C#N)c(N4CCc5cc(F)c(Cl)cc54)c3c2)c1
inactive: [3] 17.1% | [5] 14.3% | [9] 20.5%
active: [1] -5.06% | [2] -10.5% | [4] -2.66% | [6] 6.6% | [7] 0.608% | [8] -18.3% | [10] 5.17%

C[C@H]1OCC2(CCN(c3cnc(C(=O)Nc4cc(F)cc5cccnc45)cn3)CC2)[C@H]1N
inactive: [1] 101% | [2] 77.2% | [3] 46.5% | [4] 38.9% | [5] 82.2% | [6] 33.7% | [7] 40.9% | [8] 65.2% | [9] 15.6% | [10] 16.8%

CCCCCCCCCCCC(=O)NC(C)(C)C(=O)N1CCCC1C(=O)NC(C)(C)C(=O)NC(C)(C)C(=O)N1CCCC1C(=O)NC(C)(C)C(=O)NC(C)(C)C(=O)N1CCCC1C(=O)NC(C)C(=O)NCCC(=O)NC(C)C(=O)NC(C)(C)C(=O)NC(C)(C)C(=O)NC(C)(C)C(=O)NCCC(=O)NC(C)(C)C(=O)NC(C)(C)C(=O)NC(C)(C)C(=O)NC(C)C(=O)NCCC(=O)O (stereo not given)
active: [1] -96.2% | [2] -88.5% | [3] -94% | [4] -99.7% | [5] -97.1% | [6] -100% | [7] -94.2% | [8] -98.5% | [9] -55.6% | [10] -67.9%

C/C(CC1(O)C(=O)Nc2ccccc21)=N\O (stereo not given)
inactive: [1] 102% | [2] 87.9% | [3] 98% | [4] 84.9% | [5] 104% | [6] 92.5% | [7] 83.5% | [8] 70.6% | [9] 99.7% | [10] 95.4%

C#CCN(C)CCCOc1ccc(NCc2ccc(/C=C/C(=O)NO)cc2)cc1Cl
active: [1] -6.42% | [4] -57.4% | [5] -12% | [6] -41.4% | [7] -35.9% | [8] -72.2%
inactive: [2] 16.3% | [3] 12.1% | [9] 10.7% | [10] 15.7%

Cc1ccc2c(n1)C(=O)C(Cl)=C(Nc1ccc(C(=O)OC(C)(C)C)cc1)C2=O
inactive: [1] 116% [9.25 µM] | [2] 76.5% [9.25 µM] | [3] 88% [9.25 µM] | [4] 46.4% [9.25 µM] | [5] 83.9% [9.25 µM] | [8] 110% [9.25 µM]
active: [6] -21.5% [9.25 µM] | [7] -34.8% [9.25 µM] | [9] -23.2% [9.25 µM] | [10] -6.96% [9.25 µM]

COc1ccc(/C=N/N=C(/c2ccccc2)c2ccc3nc(-c4ccc(Cl)cc4)[nH]c3c2)cc1
inactive: [1] 89.1% | [2] 91.9% | [3] 85.4% | [4] 78.7% | [5] 81.9% | [6] 87.5% | [7] 72.4% | [8] 59.8% | [9] 68.1% | [10] 53.2%

O=C(Nc1ccc(Cl)c(C(F)(F)F)c1)Nc1ccc2oc(=O)ccc2c1
inactive: [1] 71.2% | [2] 35.2% | [3] 31.9% | [4] 31.3% | [5] 70.4% | [6] 10.2% | [7] 36.1% | [8] 33% | [9] 25.5% | [10] 28.2%
